Efflux pump mplx = inhibitors of Candida antifungal efflux pumps expressed in yeast | AID 485275 | 330,000 tested, 0.44% active | S. cerevisiae Candida pump triplex, Nile Red efflux | inhibition, % at 10 µM;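 active = plate passing quality check with inhibition over a set limit, or well fluorescence over plate mean plus 4 SD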;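 note: Nile Red retained in pooled yeast measured as flow cytometry median fluorescence; 0% = buffer negative control and 100% = Enniatin B positive control; higher means more Nile Red kept so more efflux inhibition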
ATG4B inh = ATG4B (human) cysteine protease inhibition; 340,000 tested, 0.51% active; Q9Y4P1; inhibition, % at 8.33 µM; ATG4B cleavage of LC3-PLA2, NBD-HPC fluorescence, 1 h; in the data active = inhibition above about 40%
Target sequence (Q9Y4P1 whole entry, looked up): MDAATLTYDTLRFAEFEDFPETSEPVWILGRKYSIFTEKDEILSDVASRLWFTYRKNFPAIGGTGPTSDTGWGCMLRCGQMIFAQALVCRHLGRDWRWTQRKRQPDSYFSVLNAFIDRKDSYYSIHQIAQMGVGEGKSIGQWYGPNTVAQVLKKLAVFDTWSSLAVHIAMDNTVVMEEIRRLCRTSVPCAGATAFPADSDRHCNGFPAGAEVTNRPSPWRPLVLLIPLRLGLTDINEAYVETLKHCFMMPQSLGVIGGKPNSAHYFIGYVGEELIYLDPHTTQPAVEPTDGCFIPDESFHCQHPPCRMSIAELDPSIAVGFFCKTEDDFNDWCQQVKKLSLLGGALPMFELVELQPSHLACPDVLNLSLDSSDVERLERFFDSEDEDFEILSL
CR mimetic SO = lowers age-related superoxide in aged yeast cells | S. cerevisiae aged cells, superoxide DHE fluorescence; active compounds read low | superoxide response (% of plate mean), % at 10 µM | 330,000 tested, 0.18% active | AID 2690;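 active = superoxide response under a set limit, about three screen SD below normal, cut at about 65% in these data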;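 note: yeast aged for seven days with compound at 30 °C before DHE staining; 100% = average MFI of all compound-treated wells on the plate with controls excluded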
GRK2 inh = inhibitors of human GRK2 displacing RNA aptamer. P25098. bead flow cytometry, FAM-aptamer displacement from GRK2. inhibition of aptamer binding, % at 10 µM. 330,000 tested, 0.59% active. AID 488847;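 active = inhibition of aptamer binding above 40%, roughly 3 SD of noise, on plates passing a quality check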;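 note: median bead fluorescence of bound FAM aptamer so fluorescent compounds give negative values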
Yeast cmpd fluor = flagged as fluorescent in efflux inhibitor counter-screen. S. cerevisiae AD/pABC3, compound fluorescence, flow cytometry. AID 588517. fluorescence ratio to DMSO, % at 10 µM. 1,700 tested, 4% active. shares compounds with Efflux pump mplx;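 active = fluorescence ratio to DMSO above its plate's cutoff, the plate mean ratio plus 5 SD, cut at about 210% in these data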;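 note: unstained yeast with no Nile Red so the signal is compound autofluorescence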
Mdr1 pump inh = blocks the Candida albicans Mdr1 efflux pump in yeast | S. cerevisiae AD/CaMDR1, Nile Red efflux, flow cytometry | inhibition, % at 10 µM | AID 588518 | 1,700 tested, 1% active | shares compounds with Efflux pump mplx; in the data active = inhibition above about 26%;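 note: 0% = DMSO vehicle and 100% = reference inhibitor; higher means more Nile Red retained so more efflux inhibition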
CaCdr2 efflux inh = blocks the Candida albicans Cdr2 efflux pump in yeast. shares compounds with Efflux pump mplx. S. cerevisiae AD/CaCDR2, Nile Red retention, flow cytometry. Nile Red retention ratio vs DMSO, % at 10 µM. 1,700 tested, 4% active. AID 588520; in the data active = Nile Red retention ratio vs DMSO above about 190%;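 note: higher ratio means more blocking of Cdr2 efflux of the dye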
Cdr1 pump inh = inhibitors of Candida albicans Cdr1 efflux pump; shares compounds with Efflux pump mplx; S. cerevisiae AD/CaCDR1, Nile Red efflux, flow cytometry; inhibition, % at 10 µM; 1,700 tested, 1% active;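 active = inhibition above the screen-wide mean plus twice its standard deviation, cut at about 32% in these data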
GRK2 inh confirm = human GRK2 inhibition confirmation, cherry pick 1. shares compounds with GRK2 inh. bead-bound GRK2, FAM-aptamer displacement, flow cytometry. aptamer displacement, % at 10 µM. 2,000 tested, 4% active;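 active = aptamer displacement above 40%, near three times the noise of non-fluorescent compounds, on plates passing quality checks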;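 note: negative values mostly reflect intrinsic compound fluorescence rather than true enhancement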
Aptamer quench SP = aptamer fluorescence quenching in GRK2 counter-screen; shares compounds with GRK2 inh; Carboxyfluorescein RNA aptamer on beads, flow cytometry quenching; active compounds read low; fluorescence response (% of DMSO), % at 10 µM; 2,000 tested, under 10 active; AID 504580;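 active = compounds that quench the bead-bound fluorescent RNA probe, cutting fluorescence to under half of the solvent control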;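 note: counterscreen run without GRK2 so only probe quenching by compound is measured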
* = called active by the depositor; / = no result given; ! = not active in a repeat. Most compounds without a hit are left out; they make up all but 1.6% or so of the library.

SMILES	Efflux pump mplx	ATG4B inh	CR mimetic SO	GRK2 inh	Yeast cmpd fluor	Mdr1 pump inh	CaCdr2 efflux inh	Cdr1 pump inh	others
CN(C)[C@@H]1C(=O)C(C(N)=O)=C(O)[C@@]2(O)C(=O)C3=C(O)c4c(O)cccc4[C@@](C)(O)[C@H]3C[C@@H]12	0	/	108	42*	/	/	/	/
O=c1[nH]c(=O)n(CC2CCCO2)c(O)c1/C=C1\C=Nc2ccccc21 (centres undefined)	2.6*!	-6	112	0	103	0	89	0
CCN(CC)c1ccc(/C=C2\C(=O)NC(=O)N(Cc3ccco3)C2=O)cc1	0.5*	-5	108	0	82	0	102	0
CC1=CC(=O)OC2CC3OC4C[C@@H](C)C5OC6CC7O[C@]8(C)C/C=C\C9OC%10CC%11OC(CC(C)CO)CC(O)[C@]%11(C)OC%10CC9OC8C[C@]7(C)O[C@]6(C)CCC5OC4C[C@]3(C)OC12 (some centres undefined)	1.4*	-10	101	3	105	0	106	1
CC1(C)OC(c2ccccc2)=C/C(=C/C=C2C(=O)NC(=S)NC2=O)O1	0	11	111	48*	/	/	/	/	GRK2 inh confirm=22;Aptamer quench SP=107
CCNc1cc(N2CCNCC2)ccc1[N+](=O)[O-]	0	/	105	1	/	/	/	/
C=C(C)[C@@]12OC3(c4ccccc4)O[C@@H]1C1[C@@H]4O[C@]4(CO)[C@@H](O)[C@]4(O)C(=O)C(C)=C[C@H]4[C@@]1(O3)[C@H](C)[C@H]2OC(=O)/C=C/C=C/c1ccccc1 (some centres undefined)	0	-13	103	0	/	/	/	/
C[C@]12CCC3C(CC[C@H]4CC(=O)CC[C@]34C)C1CCC2=O (some centres undefined)	0	1	71	4	/	/	/	/
O=C(CCN1CCCCC1)Nc1ccc(Br)cc1C(=O)c1ccccc1	1.4*	10	99	0	102	0	112	0
C[C@]12CCC3C(CCC4=CC(O)CC[C@@]43/C=N/O)C1(O)CCC2C1=CC(=O)OC1 (some centres undefined)	20*	6	69	5	102	0	100	0
O=C(O)c1ccccc1-c1ccc(C=C2C(=O)N(c3ccccc3)C(=S)N(c3ccccc3)C2=O)o1	0	1	107	/	/	/	/	/
C[C@]12CCC3C(CC[C@H]4C[C@H](O)CC[C@]34C)C1CC(=O)[C@@H]2O (some centres undefined)	0	4	83	100*	/	/	/	/	GRK2 inh confirm=-4;Aptamer quench SP=98
CN(C)C(=S)SSC(=S)N(C)C	0	-9	89	4	/	/	/	/
CCOP(=S)(OCC)SCSP(=S)(OCC)OCC	/	5	/	/	/	/	/	/
CC(C(N)=O)N1CC(c2ccc(Cl)cc2)CC1=O (centres undefined)	0	4	98	50*	/	/	/	/	GRK2 inh confirm=1;Aptamer quench SP=98
Cc1ccc(C2=NN(CCC(=O)N3CCC4(CC3)OCCO4)C(=O)CC2)cc1	0	0	96	0	/	/	/	/
Cc1nc(SCc2c(Cl)cccc2Cl)nc(OC(=O)N(C)C)c1C	0	20	100	1	/	/	/	/
CCN(CC)C(=O)c1ccc(NC(=O)CNC(C)c2cccc3ccccc23)cc1 (centres undefined)	0	-11	85	1	/	/	/	/
O=C(NC1CONC1=O)OCC(Cl)(Cl)Cl (centres undefined)	0	-5	110	0	/	/	/	/
Nc1ccc2ccc3cccc[n+]3c2c1	3.8*	-17	93	52*	272*	4	185*	3	GRK2 inh confirm=6;Aptamer quench SP=44*
CCc1ccc2c(CN3CC=C(c4ccccc4)CC3)cc(=O)oc2c1	10*	1	103	1	107	0	101	0
O=C(/C=C/c1ccc(F)cc1)NC(=S)N1C[C@H]2C[C@H](C1)c1cccc(=O)n1C2	0	-34	80	1	/	/	/	/
